Screens from PubChem.
PLK1 PBD block: PLK1 (human) polo-box domain binding inhibition; P53350; Plk1 PBD binding of FITC phosphopeptide, fluorescence polarization; Potency, µM, for the others: max response, negative = inhibition, actives largely listed as inhibitors; 360,000 compounds, 2.8% hits; AID 720504; further: potency means the concentration at half of the fitted maximal effect; series mostly up to about 57 µM; on the % scale 0 is the no-effect control and ±100 the full control effect; nearly all actives have a fitted effect of over 65% in size
Target sequence (P53350 whole entry, looked up, the tested form may be a part): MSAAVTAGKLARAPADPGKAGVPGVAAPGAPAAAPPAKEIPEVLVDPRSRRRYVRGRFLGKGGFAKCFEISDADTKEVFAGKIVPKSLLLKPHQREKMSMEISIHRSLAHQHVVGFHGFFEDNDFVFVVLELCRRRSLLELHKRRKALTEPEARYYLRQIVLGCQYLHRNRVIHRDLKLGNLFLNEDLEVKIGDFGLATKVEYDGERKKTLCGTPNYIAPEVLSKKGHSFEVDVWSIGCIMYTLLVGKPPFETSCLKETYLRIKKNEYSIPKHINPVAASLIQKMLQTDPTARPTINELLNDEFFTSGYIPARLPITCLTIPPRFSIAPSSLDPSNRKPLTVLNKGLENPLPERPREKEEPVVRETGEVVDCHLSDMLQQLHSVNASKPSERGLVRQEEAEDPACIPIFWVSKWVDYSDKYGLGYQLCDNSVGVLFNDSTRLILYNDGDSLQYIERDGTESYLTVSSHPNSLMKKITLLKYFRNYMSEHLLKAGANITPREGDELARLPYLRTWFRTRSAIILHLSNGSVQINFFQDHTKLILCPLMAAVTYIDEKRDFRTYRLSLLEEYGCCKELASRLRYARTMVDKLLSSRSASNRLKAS
Vif-APOBEC3G blk: blocks the Vif interaction with human APOBEC3G; Q9HC16; HeLa A3G-eYFP + Vif (tagged APOBEC3G with the HIV-1 protein that degrades it), YFP fluorescence, overnight; Potency, µM (doses to about 46.1 µM), without a hit: at the top dose activity, negative = active, usual class: inhibitors; 410,000 compounds, 0.076% hits; AID 602310; further: potency means the concentration at half of the fitted maximal effect; on the % scale 0 is the no-effect control and ±100 the full control effect; nearly all actives have a fitted effect of over 60% in size
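HeLa cells stably expressing Vif and C-terminally eYFP-tagged A3G, seeded overnight at 37 deg C, then exposed to compound by pintool overnight at 37 deg C. Rise in yellow fluorescence (Ex 488/Em 500-530, Acumen) marks blocked Vif-driven A3G degradation.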
TSHR antag: blocks TSH signaling through the human TSH receptor; P16473; activity change, negative = inhibition, % at 11.5 µM; 330,000 compounds, 0.2% hits; AID 504810; TSHR-expressing cells, TSH-stimulated cAMP HTRF, 2 h; active compounds read low;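 active means activity change below a set negative limit, meaning inhibition stronger than a set level, cut at about -70% in these data; inconclusive means activity change between two set negative limits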; further: on the % scale 0 is the no-effect control and ±100 the full control effect
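Freshly harvested TSHR cells receive pin-tooled compound, then EC80 TSH at 4nM final. After 2 hours at 37 deg C, antibody in lysis buffer and cAMP-d2 are added; 30 minutes at ambient temperature precede the HTRF read.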
Vif-A3F inh: Vif-A3F binding inhibition; HeLa A3F-eYFP + Vif (tagged APOBEC3F with the HIV-1 protein that degrades it), YFP fluorescence increase; Potency, µM (doses to about 46.1 µM), for inactives: at the top dose activity, negative = active; 390,000 compounds, 0.2% hits; further: potency means the concentration at half of the fitted maximal effect; % of control where 0% means no effect; nearly all actives have a fitted effect of over 65% in size
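HeLa cells stably expressing Vif plus C-terminally eYFP-tagged A3F were seeded, incubated overnight at 37 deg C, dosed with compound, incubated overnight again at 37 deg C. Yellow fluorescence (Ex 488/Em 500-530) reported blocked Vif-mediated A3F-eYFP degradation.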
VDR inhibitor: blocks the human vitamin D receptor. Potency, µM, for inactives: max response, negative = inhibition, usual class: inhibitors. P11473. AID 504847. 400,000 compounds, 0.93% hits. VDR-SRC2-3 peptide fluorescence polarization, 2 h; further: potency means the concentration at half of the fitted maximal effect; on the % scale 0 is the no-effect control and ±100 the full control effect
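Fluorescence polarization assay of small-molecule disruption of VDR binding to coregulator peptide SRC2-3. Compounds and controls pin-transferred, then read after 2 h incubation at ambient room temperature.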
VDR confirm: inhibits human vitamin D receptor, primary hit validation. AID 602199. VDR-coactivator inhibition assay, qHTS confirmation. 840 compounds, 89% hits. Potency, µM, usual class: inhibitors. shares compounds with VDR inhibitor; further: potency means the concentration at half of the fitted maximal effect
VDR FP: confirmation of human VDR-coactivator binding inhibitors, fluorescein label | shares compounds with VDR inhibitor | VDR-coactivator binding, fluorescein fluorescence polarization | Potency, µM (series often up to 57.1 µM), inactives show top-dose activity change, negative = inhibition, usual class: inhibitors | 840 compounds, 48% hits | AID 602200; further: potency means the concentration at half of the fitted maximal effect
VDR bla reporter: inhibits human VDR in beta-lactamase reporter cells. shares compounds with VDR inhibitor. VDR beta-lactamase reporter cells, FRET ratio; cells co-treated with VDR agonist LG190178. Potency, µM (series often up to 46.1 µM), for the others: at the highest dose activity change, negative = inhibition, actives largely listed as inhibitors. 840 compounds, 23% hits. AID 602202; further: potency means the concentration at half of the fitted maximal effect; on the % scale 0 is the no-effect control and ±100 the full control effect
VDR cytotox: counter-screen for vitamin D receptor inhibitors: cytotoxicity | shares compounds with VDR inhibitor | cytotoxicity counter-screen, cell viability, qHTS | Potency, µM (highest dose often 48.3 µM), without a hit: top-dose activity change, negative = cytotoxicity, usual class: cytotoxic | 840 compounds, 18% hits | AID 602204;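 further: potency means the concentration at half of the fitted maximal effect; plate controls were DMSO for no effect and high-concentration cycloheximide for full effect; nearly all actives have a fitted effect of over 75% in size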
* marks the source's active call; other numbers are inactive results. Rows were chosen to be rich in hits. Some 3.1% of all compounds tested hit in one or more screens of this group. Unless noted, the call rests on the fitted dose curve; in most records, active means well fitted curve in the direction sought with a large enough effect; inconclusive means small, poorly fitted or top-dose-only effect, or another doubt; inactive means no such curve, though single readings can be large; an effect the other way counts as inactive or inconclusive.

For CC(=O)Nc1ccc2nc(SCC(=O)NCCOc3ccccc3)sc2c1 the results were PLK1 PBD block 3.36µM*, Vif-APOBEC3G blk 4.5%, TSHR antag 2.2, Vif-A3F inh -1.3% and VDR inhibitor inconclusive.
Screening O=C(CCN1CCOCC1)c1ccc(Br)cc1 returned PLK1 PBD block 11.9µM*, Vif-APOBEC3G blk -25.9%, TSHR antag 5.4, Vif-A3F inh 5.9%, VDR inhibitor 22.4µM*, VDR confirm 23.8*, VDR FP inconclusive, VDR bla reporter inconclusive and VDR cytotox inconclusive.
Screening Cc1ccccc1/C=C/C(=O)c1ccc([N+](=O)[O-])o1 returned PLK1 PBD block inconclusive, Vif-APOBEC3G blk -19.3%, TSHR antag -79.5*, Vif-A3F inh -1.6%, VDR inhibitor 7.94µM*, VDR confirm 5.97*, VDR FP 3.16µM*, VDR bla reporter 8.2µM* and VDR cytotox 20.6µM*.
Screening O=C(Oc1ccc(N(Cc2cccs2)C2=NS(=O)(=O)c3ccccc32)cc1)c1ccco1 returned PLK1 PBD block -4.4%, Vif-APOBEC3G blk -9.1%, TSHR antag -15.9, Vif-A3F inh -6.3% and VDR inhibitor 9.0%.
`O=C(Nc1cc(S(=O)(=O)N2CCOCC2)ccc1N1CCCCC1)c1cc(-c2ccccn2)nc2ccccc12` gave PLK1 PBD block 4.23µM*, Vif-APOBEC3G blk -5.7%, TSHR antag -2.6, Vif-A3F inh 1.5%, VDR inhibitor 44.7µM*, VDR confirm 23.8*, VDR FP 8.91µM*, VDR bla reporter 21.8% and VDR cytotox -2.3%.
`O=[N+]([O-])c1c(Nc2ccccn2)cc(Cl)c2nonc12` gave PLK1 PBD block -97.0%, Vif-APOBEC3G blk -7.0%, TSHR antag 0.2, Vif-A3F inh inconclusive, VDR inhibitor inconclusive, VDR confirm 3.36*, VDR FP inconclusive, VDR bla reporter 3.66µM* and VDR cytotox 5.8µM*.
CN(C)C(=O)n1nnnc1Cc1ccc(-c2ccccc2)cc1 was read as VDR inhibitor 5.9%.
For CCc1ccc(-n2nc(C)c3c(C(=O)Nc4cc(C)c(Cl)cc4OC)cc(C)nc32)cc1 the results were Vif-APOBEC3G blk -9.6%, Vif-A3F inh -0.9% and VDR inhibitor 12.6%.
`O=c1[nH]c(=O)n([C@H]2C[C@@H](O)[C@@H](CO)O2)cc1F` gave Vif-APOBEC3G blk -16.4%.
CCC(CC)C(=O)NCc1ccccc1Cl was read as PLK1 PBD block -7.4%, Vif-APOBEC3G blk 1.4%, TSHR antag 9.7, Vif-A3F inh 6.2% and VDR inhibitor 9.9%.
For CCOC(=O)c1[nH]cc(-c2ccccc2)c1N1CCOCC1 the results were PLK1 PBD block 5.32µM*, Vif-APOBEC3G blk -0.1%, TSHR antag -1.6, Vif-A3F inh -0.9%, VDR inhibitor 22.4µM*, VDR confirm 21.2*, VDR FP inconclusive, VDR bla reporter 14.1% and VDR cytotox inconclusive.
CC(=O)Nc1sc(N/N=C\c2ccccc2F)nc1-c1cccs1 was read as PLK1 PBD block -11.6%, Vif-APOBEC3G blk 0.4%, TSHR antag -10.0, Vif-A3F inh -4.4%, VDR inhibitor 50.1µM*, VDR confirm 2.38*, VDR FP 2.24µM*, VDR bla reporter 28.5% and VDR cytotox inconclusive.
Screening CCCCC[C@H](O)/C=C/[C@H]1C(=O)C=C[C@@H]1C/C=C\CCCC(=O)O returned VDR inhibitor 31.6µM*.
`Cc1c(N(C)S(=O)(=O)c2cccc(C(=O)NCC3CCCO3)c2)c(=O)n(-c2ccccc2)n1C` (stereo not given) gave PLK1 PBD block -7.8%, Vif-APOBEC3G blk 0.4%, TSHR antag 15.4, Vif-A3F inh -2.8% and VDR inhibitor 12.6%.
CS(=O)(=O)c1ncc(Cl)c(C(=O)N(Cc2ccc(Cl)cc2)Cc2ccco2)n1 was read as Vif-APOBEC3G blk -24.6%, Vif-A3F inh 1.7%, VDR inhibitor 25.1µM*, VDR confirm 2.82*, VDR FP 3.55µM*, VDR bla reporter 16.4µM* and VDR cytotox 18.9µM*.
`O=C(CCN1CCN(c2ccccc2F)CC1)c1ccc(Br)cc1` gave PLK1 PBD block 8.44µM*, Vif-APOBEC3G blk -16.9%, TSHR antag 0.5, Vif-A3F inh -5.5%, VDR inhibitor 17.8µM*, VDR confirm 16.8*, VDR FP inconclusive, VDR bla reporter inconclusive and VDR cytotox inconclusive.
For COc1ccc(C(=O)Oc2ccc(C(=S)N3CCOCC3)cc2)cc1 the results were PLK1 PBD block 10.6µM*, Vif-APOBEC3G blk 3.0%, TSHR antag -3.9, Vif-A3F inh -2.7%, VDR inhibitor 70.8µM*, VDR confirm 26.7*, VDR FP 25.1µM*, VDR bla reporter 4.9% and VDR cytotox -3.4%.
`CCOc1ccc(/C=C2\CCC(C3CCCC3)C2=O)cc1` (stereo not given) gave PLK1 PBD block -1.0%, Vif-APOBEC3G blk 1.6%, TSHR antag -1.3, Vif-A3F inh 1.2% and VDR inhibitor 1.7%.
`O=[N+]([O-])c1cccc(S(=O)(=O)N2CCN(c3nc(-c4cccs4)nc4ccccc34)CC2)c1` gave Vif-APOBEC3G blk -1.0% and VDR inhibitor 1.0%.
CC(=O)NC[C@@H]1CN(c2ccc(N3CCOCC3)c(F)c2)C(=O)O1 was read as VDR inhibitor 0.6%.
Screening O=c1c2c([N+](=O)[O-])cc([N+](=O)[O-])cc2nc2ccccn12 returned PLK1 PBD block -4.2%, Vif-APOBEC3G blk 0.4%, TSHR antag -13.0, Vif-A3F inh -0.8% and VDR inhibitor -16.4%.
`CN1C2CCCC1CC(NC(=O)c1nn(C)c3ccccc13)C2` (stereo not given) gave TSHR antag -12.0 and VDR inhibitor 2.8%.
Screening CCCc1nc2ccc(NC(=O)c3cccs3)cc2c(=O)n1Cc1ccccc1Cl returned PLK1 PBD block 29.9µM*, Vif-APOBEC3G blk -2.2%, TSHR antag -2.6, Vif-A3F inh -12.1% and VDR inhibitor inconclusive.
Screening Cc1nc2c3cc(F)ccc3n(Cc3ccccc3)c2s1 returned PLK1 PBD block -26.1%, Vif-APOBEC3G blk 6.31µM*, TSHR antag 5.1, Vif-A3F inh -27.7%, VDR inhibitor 50.1µM*, VDR confirm inconclusive, VDR FP inconclusive, VDR bla reporter inconclusive and VDR cytotox 23.4%.
CC[C@H](NC(=O)[C@H](CCC(=O)O)NC(=O)[C@H](CCC(=O)O)NC(=O)[C@H](CC(=O)O[S+](=O)([O-])c1cccc2c(NCCN)cccc12)NC(=O)[C@H](CCC(=O)O)NC(=O)[C@H](CC(=O)O)NC(C)=O)C(=O)ON[C@@H](C)C(=O)N[C@@H](CO)C(=O)N[C@@H](CCCCNC(=O)c1ccc(N=Nc2ccc(N(C)C)cc2)cc1)C(N)=O was read as VDR inhibitor 9.9%.
For [O-]/[N+](=C/c1ccc(F)cc1)c1ccc(Cl)cc1 the results were PLK1 PBD block inconclusive, Vif-APOBEC3G blk 9.3%, TSHR antag -0.3, Vif-A3F inh -2.4%, VDR inhibitor 31.6µM*, VDR confirm 23.8*, VDR FP inconclusive, VDR bla reporter -12.8% and VDR cytotox 6.2%.
